High-throughput results from PubChem BioAssay.
The list is not random: actives were taken first. Their share in the collection is about 19%.
IL-1B inflam inh: blocks inflammasome-driven IL-1 beta release | THP-1 LPS/ATP IL-1B secretion, AlphaLISA, 16 h; active compounds read low | activity change, % at 57.5 µM | 4.7% of 360,000 active | AID 743279; in the data active means activity change below about -50%; inconclusive means mostly about -30% to -49%; further: on the % scale 0 is the no-effect control and ±100 the full control effect
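Secreted IL-1B measured by AlphaLISA bead assay after 16 h compound exposure of THP-1 cells; compounds (final up to 57.5 uM) added 1 h before LPS (250 ng/mL) and ATP (1.25 mM) stimulation; lower signal means less secretion.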
ASM inhibitor: inhibitors of human secretory acid sphingomyelinase; P17405; placental ASM, HMU-PC fluorogenic substrate, 60 min; Potency, µM (series often up to 57.5 µM), for inactives: at the highest dose activity change, negative = inhibition, usual class: inhibitors; 0.006% of 340,000 active; AID 504937; further: potency means the concentration at half of the fitted maximal effect
Target sequence (P17405 47-631 limits assumed): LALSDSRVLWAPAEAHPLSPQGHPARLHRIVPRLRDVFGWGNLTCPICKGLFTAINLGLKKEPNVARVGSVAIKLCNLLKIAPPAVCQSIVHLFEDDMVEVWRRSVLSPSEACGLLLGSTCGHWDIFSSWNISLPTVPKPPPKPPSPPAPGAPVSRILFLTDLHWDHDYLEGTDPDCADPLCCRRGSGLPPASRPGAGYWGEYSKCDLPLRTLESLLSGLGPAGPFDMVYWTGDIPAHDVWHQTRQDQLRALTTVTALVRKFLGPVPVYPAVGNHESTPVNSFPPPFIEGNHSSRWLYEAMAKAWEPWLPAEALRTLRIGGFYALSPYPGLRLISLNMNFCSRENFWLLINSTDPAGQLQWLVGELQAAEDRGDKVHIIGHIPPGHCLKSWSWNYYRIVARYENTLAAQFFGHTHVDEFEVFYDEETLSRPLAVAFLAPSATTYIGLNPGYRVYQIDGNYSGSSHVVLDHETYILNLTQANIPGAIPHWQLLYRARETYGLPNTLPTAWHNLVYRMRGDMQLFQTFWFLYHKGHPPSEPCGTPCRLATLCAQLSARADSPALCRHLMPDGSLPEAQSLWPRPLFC
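Human placenta-derived ASM enzyme was preincubated with compound for 10 minutes at room temperature, then given fluorogenic substrate HMU-PC0 (9 uM final) for 60 minutes at 37 °C; a pH 10 stop preceded fluorescence reading at Ex 386/Em 447 nm.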
DT40 TDP1 no CPT: qHTS for Inhibitors of human tyrosyl-DNA phosphodiesterase 1 (TDP1): qHTS in cells in absence of CPT; 15% of 420,000 active; DT40 Tdp1-/- hTDP1 cells, no CPT, ATP luminescence, 48 h; AID 686978, 2013; Potency, µM (series often up to 46.2 µM), for the others: at the highest dose activity change, negative = growth inhibition, actives largely listed as inhibitors; further: potency means the concentration at half of the fitted maximal effect; on the % scale 0 is the no-effect control and ±100 the full control effect; nearly all actives have a fitted effect of over 55% in size
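A cellular qHTS used chicken DT40 cells lacking endogenous Tdp1 but carrying stably transfected human TDP1. Compounds were applied without camptothecin, and cell growth kinetics were judged by ATP-dependent luminescence after ≥48 hr.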
TGFb SMAD3 inh: TGF-b pathway inhibition; HepG2 CAGA-GFP TGF-b/SMAD3 reporter, GFP fluorescence, 18 h; TGF-beta stimulated, 500 pg/mL final; Potency, µM (titrated, usually from 46.1 µM), inactives show top-dose activity, negative = inhibition, usual class: inhibitors; 1.2% of 410,000 active; AID 588855; further: potency means the concentration at half of the fitted maximal effect; on the % scale 0 is the no-effect control and ±100 the full control effect; nearly all actives have a fitted effect of over 65% in size
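Per well, imaged GFP fluorescence of HEPG2 CAGA-GFP cells gives the signal; cells get compound, then TGF-beta (500 pg/mL final), 18 h at 37 degrees C; %Activity versus -TGF-beta and +DMSO controls.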
HepG2 tox: counter-screen for TGF-b inhibitors: cytotoxicity in HepG2 cells; HepG2 CAGA-GFP viability, ATP luminescence, 18 h; Potency, µM (titrated, usually from 46.1 µM), without a hit: top-dose activity change, negative = cytotoxicity, actives largely listed as cytotoxic; 0.76% of 410,000 active; AID 588856; further: potency means the concentration at half of the fitted maximal effect
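CellTiter-Glo luminescence gave cytotoxicity after 18 hours at 37 degrees C. The cells were HepG2 CAGA-GFP in 1% FBS DMEM, stimulated with 500 pg/mL TGF-beta after compound addition. %Activity was normalised to no-cell wells (complete cell-killing) and DMSO (no toxicity), and curves were fitted and classified.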
DT40 TDP1 CPT: growth inhibition of DT40 Tdp1-/-;hTDP1 cells with camptothecin (screen for TDP1 inhibitors); Potency, µM (top dose mostly 46.2 µM), inactives show top-dose activity change, negative = growth inhibition, actives largely listed as inhibitors; 12% of 420,000 active; chicken DT40 Tdp1-/-;hTDP1 cells + 20 nM CPT, ATP luminescence, 48 h; AID 686979; further: potency means the concentration at half of the fitted maximal effect; on the % scale 0 is the no-effect control and ±100 the full control effect; nearly all actives have a fitted effect of over 55% in size
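Chicken DT40 Tdp1-/- cells complemented with human TDP1, 400 cells/well, exposed to compounds plus 20 nM camptothecin for at least 48 h at 37 C; viability read as ATP content by CellTiter-Glo luminescence.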
* = called active by the depositor; ? = inconclusive; . = not tested or not shown. Unless noted, the call rests on the fitted dose curve; in most records, active means well fitted curve in the direction sought with a large enough effect; inconclusive means small, poorly fitted or top-dose-only effect, or another doubt; inactive means no such curve, though single readings can be large; an effect the other way counts as inactive or inconclusive.

SMILES	IL-1B inflam inh	ASM inhibitor	DT40 TDP1 no CPT	TGFb SMAD3 inh	HepG2 tox	DT40 TDP1 CPT
CCOCc1c(C(=O)Nc2cc(OCC)c(N3CCOCC3)cc2OCC)oc2ccccc12	27.1	-3.4%	?	-26.2%	-17.4%	?
Cc1cc(N/N=C/c2ccc(O)cc2)c2cccc(C)c2n1	?	58.5%	?	?	17.8µM*	?
Cc1cccc(Cc2c(C)nc3c(C(=O)NCc4ccco4)cnn3c2C)c1	-77.8*	-22.6%	11.2µM*	17.8µM*	-112.7%	22.4µM*
O=C(Nc1ccc(Cl)cc1)Nc1cc([N+](=O)[O-])ccc1F	12.7	0.1%	-25.7%	-11.2%	-4.2%	-2.6%
Cc1ccc(Cl)c(N/C=C/C(=O)c2ccccc2)c1	31.1	15.8%	-9.1%	4.6%	-20.3%	-0.6%
COC(=O)c1ccc(CSc2ccccc2NC(=S)Nc2cccc(C(F)(F)F)c2)o1	18.4	.	?	-20.0%	-23.0%	?
COc1ccccc1NC(=O)N(Cc1cccs1)Cc1cc2cc3c(cc2[nH]c1=O)OCO3	7.8	10.9%	16.4µM*	-58.3%	0.0%	?
CCOC(=O)c1c(NC(=O)CCNCc2ccco2)sc2c1CCC2	-68.8*	-0.3%	?	-3.5%	-36.8%	?
O=C1C(=Cc2cccc(Cl)c2)Cc2ccccc21	14.0	.	?	-2.2%	-12.9%	?
CN(Cc1nc2ccccc2c(=O)[nH]1)C(=O)c1cc2c(s1)CCCCC2	35.0	-3.4%	16.4µM*	10.7%	9.7%	23.1µM*
CC(=O)C[n+]1cccc(Br)c1	.	.	0.0%	5.1%	8.6%	6.1%
O=C(C(=O)N1CCN(CCN2CCOCC2)CC1)c1ccccc1	0.2	.	2.1%	.	.	-5.8%
Cc1ccc([N+](=O)[O-])cc1NC(=O)C(C)NS(=O)(=O)c1ccc(F)cc1 (stereo unspecified)	17.8	4.5%	-15.7%	-1.0%	-2.0%	8.9%
Cc1ccccc1-c1nc(CS(=O)(=O)CC(=O)NCc2cccc(Cl)c2)c(C)o1	.	.	?	?	-50.0%	16.4µM*
COc1ccc(C(=O)CC(Nc2ccc([N+](=O)[O-])cc2)c2ccc(OC)cc2)cc1 (stereo unspecified)	-7.5	-14.2%	18.4µM*	2.7%	-2.0%	?
CCCCNc1nc(-c2ccccc2)cc(C(F)(F)F)c1C(N)=O	-70.4*	102.0%	?	?	-40.7%	?
Cc1cccc(N2CC(C(=O)NCC3COc4ccccc4O3)CC2=O)c1C (stereo unspecified)	-15.8	-0.2%	5.3%	-6.5%	-6.7%	-13.4%
CN(C(=S)NC(=O)C1(C)CC1(Cl)Cl)c1ccccc1 (stereo unspecified)	17.7	5.8%	-2.6%	1.4%	-1.0%	4.7%
CCC/C=C/c1ccc(CN2C(C(C)C)C(=O)N(Cc3cn(CCOCOC)nn3)CCS2(=O)=O)cc1 (stereo unspecified)	9.2	.	?	-8.4%	-0.4%	?
CC1CN(S(=O)(=O)c2cccc(C(=O)OCC(=O)c3cccs3)c2)CC(C)O1 (stereo unspecified)	18.5	-2.6%	-27.5%	4.9%	0.4%	-21.0%
Cc1nc(NC(C)C)c2oc3ccccc3c2n1	?	-1.8%	13µM*	-0.7%	-14.6%	?
CN(Cc1ccccc1)S(=O)(=O)c1ccc(NS(=O)(=O)Cc2ccccc2)cc1	-12.0	-8.3%	-27.9%	1.2%	-13.8%	-18.2%
CC(C)(C)NS(=O)(=O)c1ccc(CCC(=O)Nc2cc(Cl)ccc2Oc2ccccc2)cc1	-63.2*	-12.0%	?	?	1.3%	?
Cc1ccc(C(=O)CSc2nnc(-c3ccc4[nH]c(C)c(C)c4c3)o2)cc1C	6.1	-2.0%	25.9µM*	-0.4%	-10.2%	?
CCCCCCSc1ccc(-c2nc3ccc(Cl)cn3c2NCCCC)cc1OC	-15.5	136.6%	?	?	-21.7%	?
SMILES	IL-1B inflam inh	ASM inhibitor	DT40 TDP1 no CPT	TGFb SMAD3 inh	HepG2 tox	DT40 TDP1 CPT
O=C(N/N=C/C(Br)=C/c1ccccc1)C(O)c1ccccc1 (stereo unspecified)	-20.4	-3.5%	8.2µM*	-23.5%	-26.3%	5.8µM*
Cc1cc(-c2nnc(SCC(=O)Nc3ccccc3C)n2N)n[nH]1	19.7	-0.4%	9.7%	10.5%	0.7%	-8.1%
COc1ccc(CNC(=O)CCn2cccn2)cc1	.	.	-7.2%	-3.6%	11.6%	-1.2%
Cn1cc(Cl)c(C(=O)OCC(=O)Nc2cccc(Cl)c2)n1	-6.6	-1.9%	-13.8%	1.9%	3.9%	-10.9%
O=C(CCc1ccccc1Cl)Nc1cccc(S(=O)(=O)N2CCCC2)c1	-3.2	-3.3%	?	-21.5%	-13.5%	-20.6%
O=C(COC(=O)c1ccccc1C(=O)c1ccc(Cl)cc1)NCc1ccccc1	-69.1*	-2.7%	18.4µM*	?	-20.2%	?
Cc1ccc(N(Cc2ccccc2)C(=O)c2cc(S(=O)(=O)N3CCOCC3)ccc2N2CCCC2)cc1	-4.6	-4.7%	20.6µM*	?	-22.3%	20.6µM*
CSc1ccc(CCNC(=O)C2CCCN(c3nn4c(=O)cc(C)nc4s3)C2)cc1 (stereo unspecified)	-14.5	-0.1%	-11.9%	-15.5%	8.8%	-23.3%
Cc1ccc(C2(O)CN(c3ccccc3C)C3=[N+]2CCS3)cc1 (stereo unspecified)	29.6	-0.6%	18.4µM*	3.1%	6.4%	11.6µM*
Cc1ccc(-n2ncc3c(NCc4cccnc4)ncnc32)cc1C	-19.4	-2.0%	?	-16.2%	-11.9%	20.6µM*
COC(=O)[C@]12CCCCC=C1N(CCC1=CCCCC1)C(=O)[C@H](CC(=O)NCCCCc1ccccc1)C2	?	.	18.4µM*	.	.	?
N/C(=N\OC(=O)c1ccc2c(c1)OCO2)c1ccncc1	-53.5*	0.2%	4.6%	-5.8%	-18.7%	2.8%
CCOC(=O)c1ccc(-c2ccc(/C=N/NC(=O)CN(c3cccc(C)c3)S(C)(=O)=O)o2)cc1	13.2	87.2%	14.6µM*	-0.3%	-1.7%	?
CCc1c(C2(O)CCCCC2)[nH]c2cnccc12	36.4	58.4%	18.4µM*	-1.0%	-25.9%	?
